# ChEMBL document CHEMBL1961873, “Compounds: GSK PKIS; Assays: Nanosyn kinase panel” (2012)
# Tests used:
# [1] = target: Mitogen-activated protein kinase 3 (Homo sapiens) (UniProt P27361); conditions: at 1 µM;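 further: values are mean percent inhibition of MAPK3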
# [2] = target: SRSF protein kinase 3 (Homo sapiens) (UniProt Q9UPE1); conditions: at 0.1 µM
# [3] = target: SRSF protein kinase 3 (Homo sapiens) (UniProt Q9UPE1); conditions: at 1 µM
# [4] = target: Mitogen-activated protein kinase 14 (Homo sapiens) (UniProt Q16539); conditions: at 0.1 µM
# Sequence of Mitogen-activated protein kinase 14 (Homo sapiens) (Q16539 whole entry): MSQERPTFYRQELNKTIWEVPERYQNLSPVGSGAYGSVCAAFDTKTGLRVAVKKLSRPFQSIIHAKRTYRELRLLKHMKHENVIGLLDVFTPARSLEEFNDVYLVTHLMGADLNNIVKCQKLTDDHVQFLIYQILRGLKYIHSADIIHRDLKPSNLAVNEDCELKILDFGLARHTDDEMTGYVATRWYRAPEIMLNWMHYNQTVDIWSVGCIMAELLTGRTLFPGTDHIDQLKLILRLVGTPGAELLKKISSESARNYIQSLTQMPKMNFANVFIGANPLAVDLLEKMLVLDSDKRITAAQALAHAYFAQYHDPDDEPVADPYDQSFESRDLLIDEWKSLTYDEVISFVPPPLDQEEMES
# [5] = target: Mitogen-activated protein kinase 14 (Homo sapiens) (UniProt Q16539); conditions: at 1 µM
# [6] = target: Mitogen-activated protein kinase 11 (Homo sapiens) (UniProt Q15759); conditions: at 0.1 µM
# Sequence of Mitogen-activated protein kinase 11 (Homo sapiens) (Q15759 whole entry): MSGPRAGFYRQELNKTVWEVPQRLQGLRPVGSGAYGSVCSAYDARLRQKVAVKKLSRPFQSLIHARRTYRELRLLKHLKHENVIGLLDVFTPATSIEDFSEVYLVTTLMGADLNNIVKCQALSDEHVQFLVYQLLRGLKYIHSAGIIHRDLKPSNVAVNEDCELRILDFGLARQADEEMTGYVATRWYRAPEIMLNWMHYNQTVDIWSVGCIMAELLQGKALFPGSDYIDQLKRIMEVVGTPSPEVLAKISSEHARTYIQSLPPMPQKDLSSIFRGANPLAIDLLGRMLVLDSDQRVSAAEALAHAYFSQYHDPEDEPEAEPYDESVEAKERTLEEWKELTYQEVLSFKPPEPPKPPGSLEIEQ
# [7] = target: Mitogen-activated protein kinase 11 (Homo sapiens) (UniProt Q15759); conditions: at 1 µM
# [8] = target: T1, Mitogen-activated protein kinase 13 (Homo sapiens) (UniProt O15264); conditions: at 0.1 µM
# T1 sequence (whole entry): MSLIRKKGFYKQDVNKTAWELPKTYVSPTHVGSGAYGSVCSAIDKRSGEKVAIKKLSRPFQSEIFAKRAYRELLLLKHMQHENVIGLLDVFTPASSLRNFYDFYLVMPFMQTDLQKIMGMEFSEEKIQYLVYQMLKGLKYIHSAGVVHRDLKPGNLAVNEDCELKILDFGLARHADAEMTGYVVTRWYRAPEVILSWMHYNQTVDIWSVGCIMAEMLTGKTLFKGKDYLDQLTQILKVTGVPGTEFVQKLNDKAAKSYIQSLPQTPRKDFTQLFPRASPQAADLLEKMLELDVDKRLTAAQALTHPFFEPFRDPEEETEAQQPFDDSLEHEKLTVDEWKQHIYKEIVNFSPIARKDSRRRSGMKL
# [9] = target: T1, Mitogen-activated protein kinase 13 (Homo sapiens); conditions: at 1 µM
# [10] = target: T2, Mitogen-activated protein kinase 12 (Homo sapiens) (UniProt P53778); conditions: at 0.1 µM
# T2 sequence (whole entry): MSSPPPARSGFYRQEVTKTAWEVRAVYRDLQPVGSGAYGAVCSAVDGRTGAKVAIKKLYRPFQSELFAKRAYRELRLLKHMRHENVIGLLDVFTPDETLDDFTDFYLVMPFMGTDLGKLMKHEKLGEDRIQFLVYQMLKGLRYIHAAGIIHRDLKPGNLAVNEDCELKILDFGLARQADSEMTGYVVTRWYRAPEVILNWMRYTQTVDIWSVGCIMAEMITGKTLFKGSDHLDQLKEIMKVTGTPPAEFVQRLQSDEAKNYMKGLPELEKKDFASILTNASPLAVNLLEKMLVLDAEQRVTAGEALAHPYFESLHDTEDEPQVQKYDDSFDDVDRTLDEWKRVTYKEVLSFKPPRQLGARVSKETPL
# [11] = target: T2, Mitogen-activated protein kinase 12 (Homo sapiens); conditions: at 1 µM
# [12] = target: SRSF protein kinase 1 (Homo sapiens) (UniProt Q96SB4); conditions: at 0.1 µM
# Sequence of SRSF protein kinase 1 (Homo sapiens) (Q96SB4 whole entry, canonical isoform): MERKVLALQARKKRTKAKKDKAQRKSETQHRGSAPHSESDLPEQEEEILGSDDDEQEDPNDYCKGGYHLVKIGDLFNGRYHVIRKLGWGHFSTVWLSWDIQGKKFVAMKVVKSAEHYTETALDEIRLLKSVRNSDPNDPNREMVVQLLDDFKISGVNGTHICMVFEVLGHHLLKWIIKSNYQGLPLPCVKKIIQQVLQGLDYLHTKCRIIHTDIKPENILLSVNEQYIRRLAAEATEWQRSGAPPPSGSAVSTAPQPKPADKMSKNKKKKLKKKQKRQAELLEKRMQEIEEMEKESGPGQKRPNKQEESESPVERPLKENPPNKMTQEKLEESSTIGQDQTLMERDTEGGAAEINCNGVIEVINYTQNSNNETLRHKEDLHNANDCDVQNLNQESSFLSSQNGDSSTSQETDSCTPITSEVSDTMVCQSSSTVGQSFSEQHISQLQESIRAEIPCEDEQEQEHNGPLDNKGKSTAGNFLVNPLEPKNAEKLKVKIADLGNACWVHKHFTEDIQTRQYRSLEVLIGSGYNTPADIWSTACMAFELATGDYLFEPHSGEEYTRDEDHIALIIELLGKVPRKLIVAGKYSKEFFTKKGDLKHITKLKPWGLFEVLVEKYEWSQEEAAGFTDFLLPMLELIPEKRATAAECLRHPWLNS
# [13] = target: SRSF protein kinase 1 (Homo sapiens) (UniProt Q96SB4); conditions: at 1 µM
# [14] = target: Phosphatidylinositol 4,5-bisphosphate 3-kinase catalytic subunit alpha isoform (Homo sapiens) (UniProt P42336); conditions: at 0.1 µM
# Sequence of Phosphatidylinositol 4,5-bisphosphate 3-kinase catalytic subunit alpha isoform (Homo sapiens) (P42336 whole entry, canonical isoform): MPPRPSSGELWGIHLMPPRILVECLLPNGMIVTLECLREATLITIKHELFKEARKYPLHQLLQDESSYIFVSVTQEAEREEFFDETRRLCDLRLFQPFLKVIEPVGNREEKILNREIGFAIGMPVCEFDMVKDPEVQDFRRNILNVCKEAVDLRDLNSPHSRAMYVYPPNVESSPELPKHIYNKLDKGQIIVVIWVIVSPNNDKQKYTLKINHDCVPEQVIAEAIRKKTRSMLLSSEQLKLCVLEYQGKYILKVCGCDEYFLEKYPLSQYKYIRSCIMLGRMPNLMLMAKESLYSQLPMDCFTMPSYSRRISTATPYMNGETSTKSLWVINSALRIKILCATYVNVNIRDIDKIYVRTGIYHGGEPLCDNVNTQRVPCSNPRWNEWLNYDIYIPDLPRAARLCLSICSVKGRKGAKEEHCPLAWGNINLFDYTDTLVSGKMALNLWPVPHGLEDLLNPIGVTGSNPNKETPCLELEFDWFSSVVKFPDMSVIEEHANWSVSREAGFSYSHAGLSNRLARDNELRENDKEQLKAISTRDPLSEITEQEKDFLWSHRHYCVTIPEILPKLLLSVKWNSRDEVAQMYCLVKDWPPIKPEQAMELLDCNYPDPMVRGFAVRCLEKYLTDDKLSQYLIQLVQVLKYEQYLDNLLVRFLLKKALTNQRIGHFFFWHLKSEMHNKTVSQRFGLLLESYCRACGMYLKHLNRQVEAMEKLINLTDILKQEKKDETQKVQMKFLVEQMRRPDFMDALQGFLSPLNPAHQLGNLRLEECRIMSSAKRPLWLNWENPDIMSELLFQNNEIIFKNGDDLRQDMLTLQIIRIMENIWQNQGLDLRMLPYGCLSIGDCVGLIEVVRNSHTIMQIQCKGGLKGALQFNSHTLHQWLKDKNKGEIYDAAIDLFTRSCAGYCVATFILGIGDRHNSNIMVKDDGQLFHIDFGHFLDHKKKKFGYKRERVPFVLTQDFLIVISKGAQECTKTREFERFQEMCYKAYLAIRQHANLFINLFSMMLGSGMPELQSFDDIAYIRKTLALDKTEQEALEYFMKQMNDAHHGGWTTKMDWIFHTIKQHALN
# [15] = target: Phosphatidylinositol 4,5-bisphosphate 3-kinase catalytic subunit alpha isoform (Homo sapiens) (UniProt P42336); conditions: at 1 µM
# [16] = target: T3, Phosphatidylinositol 4,5-bisphosphate 3-kinase catalytic subunit delta isoform (Homo sapiens) (UniProt O00329); conditions: at 0.1 µM
# T3 sequence (whole entry): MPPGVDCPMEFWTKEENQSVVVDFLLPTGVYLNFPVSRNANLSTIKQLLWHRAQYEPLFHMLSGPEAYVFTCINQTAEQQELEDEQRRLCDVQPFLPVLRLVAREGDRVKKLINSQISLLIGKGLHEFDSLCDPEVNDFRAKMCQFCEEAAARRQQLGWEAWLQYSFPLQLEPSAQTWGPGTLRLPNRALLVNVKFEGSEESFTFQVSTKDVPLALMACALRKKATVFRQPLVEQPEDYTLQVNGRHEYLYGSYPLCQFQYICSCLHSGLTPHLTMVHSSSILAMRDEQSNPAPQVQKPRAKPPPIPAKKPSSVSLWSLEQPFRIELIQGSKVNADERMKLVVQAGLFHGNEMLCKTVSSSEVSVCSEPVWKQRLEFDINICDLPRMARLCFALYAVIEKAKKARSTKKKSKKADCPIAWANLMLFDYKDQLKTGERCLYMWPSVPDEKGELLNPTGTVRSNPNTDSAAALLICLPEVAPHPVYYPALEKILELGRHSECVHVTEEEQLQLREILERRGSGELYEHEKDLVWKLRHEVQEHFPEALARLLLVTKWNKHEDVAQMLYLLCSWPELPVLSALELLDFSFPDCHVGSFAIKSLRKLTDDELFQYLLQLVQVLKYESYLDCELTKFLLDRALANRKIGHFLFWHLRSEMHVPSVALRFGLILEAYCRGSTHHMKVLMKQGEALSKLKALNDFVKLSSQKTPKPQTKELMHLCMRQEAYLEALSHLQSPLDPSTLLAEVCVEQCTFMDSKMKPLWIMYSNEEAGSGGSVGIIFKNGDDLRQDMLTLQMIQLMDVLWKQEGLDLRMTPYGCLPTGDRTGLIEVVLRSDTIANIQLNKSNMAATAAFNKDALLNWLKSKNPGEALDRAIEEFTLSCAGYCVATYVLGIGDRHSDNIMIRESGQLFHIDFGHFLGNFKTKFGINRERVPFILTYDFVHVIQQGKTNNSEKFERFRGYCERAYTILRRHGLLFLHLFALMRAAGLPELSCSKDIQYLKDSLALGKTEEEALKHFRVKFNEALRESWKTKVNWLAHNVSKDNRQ
# [17] = target: T3, Phosphatidylinositol 4,5-bisphosphate 3-kinase catalytic subunit delta isoform (Homo sapiens); conditions: at 1 µM
# [18] = target: Phosphatidylinositol 4-kinase beta (Homo sapiens) (UniProt Q9UBF8); conditions: at 0.1 µM
# Sequence of Phosphatidylinositol 4-kinase beta (Homo sapiens) (Q9UBF8 2-816 limits assumed): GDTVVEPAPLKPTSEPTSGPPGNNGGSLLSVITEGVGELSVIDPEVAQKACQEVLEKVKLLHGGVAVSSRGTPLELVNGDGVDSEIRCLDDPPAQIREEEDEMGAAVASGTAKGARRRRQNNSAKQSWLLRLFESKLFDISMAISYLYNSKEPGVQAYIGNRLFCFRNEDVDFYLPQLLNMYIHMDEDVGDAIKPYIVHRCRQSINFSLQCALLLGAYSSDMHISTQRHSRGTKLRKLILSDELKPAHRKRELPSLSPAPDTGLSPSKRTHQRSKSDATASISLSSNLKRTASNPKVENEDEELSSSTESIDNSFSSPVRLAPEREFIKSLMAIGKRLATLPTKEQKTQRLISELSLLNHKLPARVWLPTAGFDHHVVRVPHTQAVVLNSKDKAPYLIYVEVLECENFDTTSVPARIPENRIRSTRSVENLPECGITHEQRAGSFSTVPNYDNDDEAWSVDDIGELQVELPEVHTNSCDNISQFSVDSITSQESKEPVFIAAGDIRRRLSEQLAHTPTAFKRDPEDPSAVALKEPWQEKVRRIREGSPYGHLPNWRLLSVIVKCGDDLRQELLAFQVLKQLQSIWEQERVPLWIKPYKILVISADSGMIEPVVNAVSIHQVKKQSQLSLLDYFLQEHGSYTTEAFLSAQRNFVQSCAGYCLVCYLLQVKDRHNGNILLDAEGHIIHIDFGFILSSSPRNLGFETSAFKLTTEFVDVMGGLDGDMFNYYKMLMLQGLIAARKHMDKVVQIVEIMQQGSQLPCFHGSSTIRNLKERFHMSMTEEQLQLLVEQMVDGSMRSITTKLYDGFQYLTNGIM
# [19] = target: Phosphatidylinositol 4-kinase beta (Homo sapiens) (UniProt Q9UBF8); conditions: at 1 µM
# [20] = target: Sphingosine kinase 1 (Homo sapiens) (UniProt Q9NYA1); conditions: at 0.1 µM;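 further: mean percent inhibition of SPHK1 activity, measured within the GSK PKIS screening panel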
# Sequence of Sphingosine kinase 1 (Homo sapiens) (Q9NYA1 whole entry): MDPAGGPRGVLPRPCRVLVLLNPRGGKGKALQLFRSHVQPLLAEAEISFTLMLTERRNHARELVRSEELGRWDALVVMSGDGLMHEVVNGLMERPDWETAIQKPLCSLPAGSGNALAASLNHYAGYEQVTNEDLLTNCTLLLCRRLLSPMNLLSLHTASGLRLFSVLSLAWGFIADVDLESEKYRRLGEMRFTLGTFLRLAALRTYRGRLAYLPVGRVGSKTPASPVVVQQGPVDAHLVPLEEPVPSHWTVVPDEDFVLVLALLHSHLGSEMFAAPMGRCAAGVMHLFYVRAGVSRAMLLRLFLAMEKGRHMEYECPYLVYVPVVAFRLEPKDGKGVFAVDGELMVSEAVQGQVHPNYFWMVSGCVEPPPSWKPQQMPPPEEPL
# Sequence of SRSF protein kinase 3 (Homo sapiens) (Q9UPE1 whole entry): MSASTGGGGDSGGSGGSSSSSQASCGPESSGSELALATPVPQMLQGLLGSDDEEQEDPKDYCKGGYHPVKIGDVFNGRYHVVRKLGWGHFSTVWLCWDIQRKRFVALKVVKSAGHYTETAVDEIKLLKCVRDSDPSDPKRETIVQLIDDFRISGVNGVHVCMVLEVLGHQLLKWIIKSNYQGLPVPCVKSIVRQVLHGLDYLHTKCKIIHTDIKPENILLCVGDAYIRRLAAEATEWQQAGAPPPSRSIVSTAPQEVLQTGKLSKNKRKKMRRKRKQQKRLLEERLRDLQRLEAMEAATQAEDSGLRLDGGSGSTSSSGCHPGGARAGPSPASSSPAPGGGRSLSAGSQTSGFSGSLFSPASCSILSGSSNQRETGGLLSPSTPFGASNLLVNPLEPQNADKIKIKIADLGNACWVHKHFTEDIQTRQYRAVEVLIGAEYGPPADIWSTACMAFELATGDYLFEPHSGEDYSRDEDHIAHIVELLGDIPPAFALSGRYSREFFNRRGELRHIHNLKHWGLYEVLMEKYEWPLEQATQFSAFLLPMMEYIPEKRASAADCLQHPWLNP
# Sequence of Mitogen-activated protein kinase 3 (Homo sapiens) (P27361 whole entry): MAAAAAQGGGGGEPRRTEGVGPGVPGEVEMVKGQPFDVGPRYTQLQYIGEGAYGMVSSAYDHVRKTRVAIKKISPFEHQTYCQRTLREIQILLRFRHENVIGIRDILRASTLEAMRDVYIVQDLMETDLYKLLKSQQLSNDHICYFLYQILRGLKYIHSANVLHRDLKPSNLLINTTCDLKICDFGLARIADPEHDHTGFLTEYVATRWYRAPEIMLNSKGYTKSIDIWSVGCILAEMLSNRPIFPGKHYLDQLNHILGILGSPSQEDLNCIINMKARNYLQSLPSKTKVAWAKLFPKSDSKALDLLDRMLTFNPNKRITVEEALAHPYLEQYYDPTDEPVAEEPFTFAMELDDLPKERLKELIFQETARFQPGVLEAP
SMILES,inhibition [1],inhibition [2],inhibition [3],inhibition [4],inhibition [5],inhibition [6],inhibition [7],inhibition [8],inhibition [9],inhibition [10],inhibition [11],inhibition [12],inhibition [13],inhibition [14],inhibition [15],inhibition [16],inhibition [17],inhibition [18],inhibition [19],inhibition [20]
CCCN1CCCC(c2ccc(Nc3nc(Nc4cc(F)ccc4C(N)=O)c4cc[nH]c4n3)c(OC)c2)C1 (stereo not given),9.65%,4.66%,28.2%,13.9%,17.1%,7.57%,14.5%,6.1%,7.07%,3.99%,3.39%,-0.71%,7.5%,2.9%,5.55%,2.18%,9.74%,-3.21%,-1.21%,-0.22%
c1ccc(Cc2nc3ccc(Nc4ncnc5ccccc45)cc3[nH]2)cc1,4.11%,0.5%,-0.46%,6.98%,6.36%,2.73%,2.79%,4.91%,5.18%,1.83%,0.6%,-1.1%,1.41%,3.03%,4.64%,1.66%,0.62%,-0.98%,-1.72%,1.07%
C[C@@H](Oc1cc(-n2cnc3ccc(OCC4CCN(C)CC4)cc32)sc1C(N)=O)c1ccccc1C(F)(F)F,-0.11%,0.22%,0.15%,-2.1%,1.86%,1.51%,3.33%,-2.92%,-3.87%,-1.88%,-2.08%,-0.56%,1.16%,-1.6%,13.3%,2.19%,55.9%,6.54%,0.1%,0.59%
C[C@@H](Oc1cc(-n2cnc3ccc(OC[C@@H](O)CO)cc32)sc1C(N)=O)c1ccccc1Cl,-2.21%,-1.72%,0.27%,2.66%,3.54%,-1.66%,1.86%,-3.13%,-2.7%,-0.19%,-1.21%,-0.36%,-1.3%,-0.06%,13.4%,1.99%,34.9%,3.09%,-1.09%,-2.33%
c1ccc(Nc2ncc(-c3ccccc3)o2)cc1,4.13%,-1.27%,-0.17%,9.09%,11.8%,5.86%,5.93%,4.95%,4.65%,2.89%,5.26%,-2.25%,-2.19%,5.87%,6.84%,1.87%,4.99%,5.07%,-3.06%,2.26%
Cc1cc(-c2ccccn2)cc(C)c1/C=C/c1cncc(-c2nn[nH]n2)c1,3.69%,-0.25%,-1.02%,7.59%,12.9%,3.45%,1.89%,4.85%,4.9%,3.27%,5.02%,-3.94%,-5.12%,3.8%,3.72%,0.41%,-0.48%,-1.8%,0.81%,0.97%
Cc1cc(O)cc(C)c1/C=C/c1cncc(C(=O)N(C)C)c1,2.75%,1.6%,2.35%,5.83%,7.03%,3.38%,8.48%,1.6%,3.68%,4.71%,2.68%,-0.98%,-1.41%,1.77%,0.49%,1.59%,1.73%,-2.1%,0.47%,-0.11%
COC(=O)c1cncc(/C=C/c2c(C)cc(O)cc2C)c1,3.36%,1.31%,1.48%,1.5%,5.57%,0.99%,3.92%,1.59%,4.29%,-1.81%,1.22%,0.45%,2.47%,2.59%,2.56%,3.23%,2.23%,2.65%,0.11%,2.52%
CCOc1nccc2c1nc(-c1nonc1N)n2CC,3.56%,0.36%,4.21%,-6.67%,6.06%,3.87%,7.56%,2.58%,2.91%,0.94%,3.14%,0.65%,6.12%,2.9%,1.35%,0.56%,0.99%,7.22%,0.43%,0.81%
Cc1nc(-c2ccccc2)n2nc(NCCCN3CCOCC3)ncc12,1.02%,-0.13%,-0.34%,3.9%,3.71%,1.59%,2.11%,1.83%,1.77%,1.57%,2.42%,-2.28%,-2.05%,1.91%,1.2%,-0.22%,0.85%,4.37%,0.1%,0.59%
FC(F)(F)c1ccc(-c2nn3ncccc3c2-c2ccnc(Nc3ccc4c(c3)OCCO4)n2)cc1,3.1%,5.92%,1.12%,17.1%,67.5%,3.8%,36.8%,5.26%,0.38%,4.31%,2.26%,8.18%,13%,0.21%,-2.14%,1.63%,0.41%,1.96%,-3.87%,0.8%
N#Cc1c(NC(=O)c2ccccc2F)sc2c1CCCC2,-1.26%,-1.34%,-0.38%,-1.85%,-1.18%,0.63%,2.26%,-1.92%,-2.71%,-1.2%,-0.74%,-1.54%,-0.64%,-2.15%,-1.29%,1.85%,2.06%,0.79%,2.03%,0.86%
Cc1ccc(Nc2ccnc(Nc3cccc(C(N)=O)c3)n2)cc1O,5.1%,0.91%,7.12%,4.41%,28%,3.7%,17.7%,-1.12%,4.69%,-1.03%,1.74%,-1.01%,1.41%,1.78%,3.39%,2.88%,9.7%,3.13%,1.94%,0.79%
